RORgamma inh = ROR gamma (mouse) transcription inhibition. P51450. Drosophila S2 Gal4-RORgamma UAS-luciferase reporter, 20 h. Potency, µM (doses to about 53.6 µM), usual class: inhibitors. actives 5.4% (n = 310,000); further: nearly all actives have a fitted effect of over 60% in size
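Drosophila Schneider cells stably carrying a metallothionein-driven Gal4 DBD–ROR gamma fusion and a UAS-Photinus luciferase reporter were exposed to compound for 1 hr, then induced with copper sulfate (700 uM final) for 20 hr at ambient temperature before luminescence reading.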
PLK1 PBD inh = inhibitors of human PLK1 polo-box domain binding | P53350 | Plk1 PBD binding of FITC phosphopeptide, fluorescence polarization | Potency, µM, actives largely listed as inhibitors | actives 2.8% (n = 360,000) | AID 720504; further: series mostly up to about 57 µM; nearly all actives have a fitted effect of over 65% in size
Gal4-VP16 FLuc = counter-screen for ROR gamma inhibitors: Gal4-VP16 reporter; Drosophila S2 Gal4-VP16 UAS-luciferase, luminescence, 20 h; actives 3.5% (n = 310,000); Potency, µM (doses to about 53.6 µM), actives largely listed as inhibitors;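 further: Gal4-VP16 expression switched on by copper sulfate through the metallothionein promoter; nearly all actives have a fitted effect of over 50% in size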
ALDH1A1 block = inhibitors of human aldehyde dehydrogenase 1A1; P00352; Purified ALDH1A1, NADH fluorescence, propionaldehyde substrate; Potency, µM (series often up to 75.3 µM), most hits filed as inhibitors; actives 7.3% (n = 220,000); active means well fitted inhibition curve with a large enough effect, not every such curve was filed as active; inconclusive means small, poorly fitted or top-dose-only effect, or another doubt; inactive means no such curve, though single readings can be large or run the other way
Target sequence (P00352 whole entry, looked up): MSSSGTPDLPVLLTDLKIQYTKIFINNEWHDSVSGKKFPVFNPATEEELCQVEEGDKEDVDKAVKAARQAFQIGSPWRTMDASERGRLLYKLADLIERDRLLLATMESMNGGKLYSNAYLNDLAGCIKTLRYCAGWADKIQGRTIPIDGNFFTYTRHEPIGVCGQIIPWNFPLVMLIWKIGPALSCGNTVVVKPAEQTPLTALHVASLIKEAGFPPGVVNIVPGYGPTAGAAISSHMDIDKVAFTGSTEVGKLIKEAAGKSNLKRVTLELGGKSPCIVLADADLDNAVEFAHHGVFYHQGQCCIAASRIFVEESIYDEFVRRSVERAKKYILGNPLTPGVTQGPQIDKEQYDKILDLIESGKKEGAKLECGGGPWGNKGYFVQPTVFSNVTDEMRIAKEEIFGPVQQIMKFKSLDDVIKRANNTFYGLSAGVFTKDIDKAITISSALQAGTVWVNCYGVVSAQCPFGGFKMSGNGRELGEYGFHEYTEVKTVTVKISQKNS
Sfp inh = Sfp phosphopantetheinyl transferase inhibition. Q9F4F7. Biochemical Sfp PPTase activity, qHTS. Potency, µM, most hits filed as inhibitors. actives 3.5% (n = 310,000). AID 1490;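 further: the enzyme is Sfp with the accession as filed and its product quenches rhodamine fluorescence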
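Fluorescence-quenching assay with 15 nM Sfp, 5 uM rhodamine-CoA and 12.5 uM BHQ-2-labelled ybbR peptide in pH 7.6 Hepes/MgCl2 buffer. Enzyme was pre-incubated with compound for 15 min at room temperature. Rate was taken from the 30-min fluorescence change (525/598 nm).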
Numbers stand for hits; n = inactive; u = inconclusive; x = not tested or not shown; ! = repeats disagree; [ ] = dose if it differs, or a comment. Compounds with a hit are over-represented: about 12% of the library has one in this group of screens. Unless noted, the call rests on the fitted dose curve; in most records, active means well fitted curve in the direction sought with a large enough effect; inconclusive means small, poorly fitted or top-dose-only effect, or another doubt; inactive means no such curve, though single readings can be large; an effect the other way counts as inactive or inconclusive.

SMILES | RORgamma inh | PLK1 PBD inh | Gal4-VP16 FLuc | ALDH1A1 block | Sfp inh
O=C(NNc1c2ccccc2nc2ccccc12)c1ccc(Cl)cc1 | n | n | n | x | n
COc1cc(/C=N/NC(=O)C2=NNC(=O)C2C)ccc1O (centres undefined) | n | n | u | x | 50.1µM
Cc1csc(Nc2ccccc2)n1 | u | 30µM | n | n | n
N#Cc1ccc(CN2CCN(C(=O)Cn3nc(C(N)=O)c4ccccc4c3=O)CC2)cc1 | n | n | n | x | n
COC(=O)[C@@]1(Cc2ccc(OC)cc2)[C@H]2c3cc(C(=O)N(C)C)n(C)c3C[C@H]2CN1C(=O)c1ccccc1 | n | x | n | n | n
CC1CCN(CCNC(=O)c2ccc3c(=O)n(Cc4ccc(Cl)cc4)c(=S)[nH]c3c2)CC1 | 11µM | n | u | x | n
C[C@@H](O)[C@@H]1C(=O)N2C(C(=O)O)=C([C@H]3CCCO3)S[C@H]12 | n | x | n | x | 79µM
CCOC(=O)C1=CC[C@@H](c2ccccc2)N(S(=O)(=O)c2ccc(C)cc2)[C@H]1c1ccc(C#N)cc1 | x | n | x | x | x
Cn1cnnc1SC1c2cccc3cccc(c23)C1NS(=O)(=O)c1ccccc1 (centres undefined) | n | n | n | u | n
OCc1nn2c(c1Br)NC(c1ccccc1)CC2C(F)(F)F (centres undefined) | n | 7.5µM | n | n | n
Cc1cccnc1CCNC(=O)c1ccc(OC2CCN(Cc3ccccn3)CC2)cc1 | 14µM | n | u | x | n
COc1ccc(N2C(=O)CC(Sc3n[nH]c(-c4ccccc4)n3)C2=O)cc1 (centres undefined) | 11µM | 27µM | n | x | 35µM
COc1ccc([N+](=O)[O-])cc1/C=N/NC(=O)Cc1ccccc1 | 7.9µM | n | u | u | n
CC(NC(=S)Nc1ccccc1C(F)(F)F)C1CC2CCC1C2 (centres undefined) | 3.2µM | n | 10µM | u | n
CCc1ccc(C2=CSC3=NCCN23)cc1 | n | n | n | x | n
CCCCC(=O)NC(=S)NNS(=O)(=O)c1ccccc1 | 13µM | 12µM | 20µM | 8.9µM | u
CC1(c2ccc(OC(F)F)cc2)NC(=O)N(CC(=O)Nc2cccc(S(N)(=O)=O)c2)C1=O (centres undefined) | n | n | n | x | n
CC1(C)CC(=O)C(/C=N/c2ccccn2)=C(O)C1 | n | n | n | 14µM | n
CC1=C(C(=O)N(C(C)C)C(C)C)CC(CC(=O)NCc2cccc3ccccc23)C(=O)N1Cc1ccccc1 (centres undefined) | x | n | x | x | x
O=C(c1ccc(C(=O)N2CCCCCC2)cc1)N1CCCCCC1 | n | n | n | 18µM | n
CCCNC(=O)N[C@H]1C=C[C@H](CC(=O)OC)O[C@@H]1CO | x | n | x | x | x
O=C(O)c1cccc2c1C(=O)c1ccccc1-2 | n | n | n | 22.4µM | n
O=C(CN1CCOc2ccccc21)NCc1ccc(F)cc1 | n | n | n | n | n
CN(C)CCCNS(=O)(=O)c1ccc(N2CCN(Cc3ccc4c(c3)OCO4)CC2)c([N+](=O)[O-])c1 | u | n | n | x | 71µM
O=C(/C=C/c1ccccc1)Nc1ccc(CN2CCOCC2)cc1 | n | n | n | n | n
CCOC(=O)N1CCN(C(=O)COc2cc(=O)n(CC)c3ccccc23)CC1 | n | n | n | n | n
Cc1ccc(Nc2nc(-c3ccc(F)cc3)cs2)nc1 | n | n | u | x | n
CC[C@@H]1CC2=C(C(=O)OC(C)(C)O2)[C@@H](c2ccc(Cl)cc2)O1 | x | n | x | x | x
O=C1NN(c2cccc(Br)c2)C(=O)/C1=C\c1ccc(O)cc1 | n | 24µM | n | x | n
CN1CCN(C(=O)C[C@H]2C[C@H]3c4cc(NC(=O)NC5CCCCC5)ccc4O[C@H]3[C@@H](CO)O2)CC1 | x | n | x | x | x

Source: PubChem
